# The campaign covered roughly 48,000 compounds. About 13,000 (27%) showed an effect of 50% or more. The list shows a part of the results.
# Test system: Wolbachia pipientis
# Experiment: Anti-Wolbachia Cell-Based Screen
# Assay type: functional
# Design: scale not given: in the data most compounds retested in dose-response had high values
# Details: 5 µM
row,SMILES,Percent Effect [%]
1,O=C(Cn1cc(C(=O)O)ccc1=O)NCc1ccc(F)c(Cl)c1,13.7
2,COc1ccc(CC(=O)N2CC[C@H](CO)[C@H](O)C2)c(OC)c1,2.348
3,CC(C)(O)CCc1cccc(C(=O)N[C@H](C(N)=O)c2ccccc2)c1,-7.223
4,CCN(C)C[C@@H]1CN(S(=O)(=O)c2cccc(C#N)c2)C[C@@H]1CO,-4.035
5,CC1CCCN1C1CCN(C(=O)c2cccc(-c3ccoc3)c2)CC1 (stereo not drawn),2.618
6,Cc1n[nH]c(C)c1CNc1ccc(-c2nc(C3CC3)no2)cn1,9.439
7,CCN(C)Cc1cccc(CNC(=O)NCCc2ccccn2)c1,112.6
8,Cn1nccc1C1CCN(Cc2cnn(-c3ccccc3)n2)CC1,-1.945
9,CCC(Nc1nc(C)nc2c1cnn2C)c1ncnn1CC (stereo not drawn),13.02
10,CC(C)n1ccc(-c2cc(C(=O)N3CCN(C)CC3)c3ccccn23)n1.O=C(O)C(F)(F)F,-12.81
11,CCCn1nc(C)c(CN(CCN(C)C)Cc2ccccn2)c1C,95.65
12,COc1ccc(CNC[C@H]2COCc3nc4cccnc4n32)cc1,-4.105
13,Cc1ccc(-n2ccnc2)c(C(=O)NCCCN(C)C)c1,-3.641
14,COc1cc(NC(=O)N(C)Cc2ccc(Br)o2)ncn1,1.624
15,O=C(CO)N1CCN(S(=O)(=O)CCCF)CC1,-8.107
16,CS(=O)(=O)N1C[C@@H]2CC[C@H](C1)N(C(=O)CCc1ccsc1)C2,10.69
17,O=C(O)c1ccc2c(CN3CCCC3)c[nH]c2c1,-9.8
18,Cc1cc(CN(C)C(=O)c2ccnc(N(C)C)c2)no1,-7.552
19,O=S1(=O)N=C(SCc2ccc(Cl)cc2)Nc2ccc(F)cc21,26.5
20,COc1ccc(CN2CCCCC2c2n[nH]cc2-c2cc(C)no2)cc1.Cl (stereo not drawn),84.19
21,CC(C)c1ccc(S(=O)(=O)Cc2nc(N)nc(N(C)C)n2)cc1,13.19
22,Cc1cc(C(O)CCNC(=O)COc2ccccc2C)c(C)o1 (stereo not drawn),9.318
23,Cc1cc(N(C)C)nc(N2CCn3c(C)nnc3C2)n1,-0.4749
24,COC(=O)c1cccc(C(=O)N(C)Cc2cccc(O)c2)c1,112.7
25,O=C(NCC1CC1)[C@@H]1CCO[C@@H]2CCN(Cc3ccc(F)cc3)C[C@H]21.O=C(O)C(F)(F)F,-1.927
26,CCc1nc(C)cn1C(=O)Nc1ccc(F)cc1,113

row,SMILES,Percent Effect [%]
1,COc1ccc(NC(=O)c2cccc(OC)c2OC)cc1,-22.1
2,CC(=O)NCc1cc(-c2cccs2)n(C2CCCC2)n1,97.9
3,Cn1cc(C(=O)Nc2cccc(CCN3CCCC3)c2)ccc1=O,-2.076
4,COC(=O)Cc1cccc(NC(=O)Cc2ccon2)c1,4.933
5,COc1ccccc1C(=O)N1CCN(C(=O)CCCc2cn[nH]c2)CC1,9.231
6,Nc1ccc(C(=O)N2CCC(Oc3cccc(C(F)(F)F)c3)CC2)cn1,-4.227
7,COc1cccc(OCCNS(C)(=O)=O)c1,78.58
8,CN1C(=O)COc2ccc(C(=O)Cn3cnc4ccsc4c3=O)cc21,115.3
9,Cc1ncnc2c1CCN(Cc1ccccn1)CC2.O=C(O)C(F)(F)F.O=C(O)C(F)(F)F,-3.635
10,Cc1n[nH]c(C)c1CC(=O)N1CC[C@@](C)(O)[C@@H](Cc2ccccc2)C1,-1.869
11,COCCOCC(=O)N1CCC(O)(c2ccc3nc(C)ccc3c2)CC1,1.515
12,Cc1noc(C)c1CN1CCn2cc(CN3CCCC3)nc2C1.O=C(O)C(F)(F)F.O=C(O)C(F)(F)F,117.4
13,CCNc1ccnc(NC2CCN(S(C)(=O)=O)CC2)n1,1.929
14,CCN(CC)C(=O)c1c(Cl)cnn1CC,102.5
15,c1cc(CN2C[C@@H]3OCCN(CC4CCCO4)[C@@H]3C2)co1 (stereo partly drawn),-2.91
16,O=C(c1ccc[nH]1)N1CCN(C(c2ccccc2)C(F)(F)F)CC1 (stereo not drawn),-1.01
17,Cc1nnc(CN2CCN(Cc3nccn3C)CC2)n1C,-10.76
18,O=C(COc1ccc2c(c1)CCC2)N1CCOCC1c1ncon1 (stereo not drawn),-4.669
19,COc1cccc(N2CCN(CC[C@H](O)c3ccccc3)CC2=O)c1,-29.06
20,CC(NC1(CNC(=O)CC(C)(C)C)CCOCC1)c1ccccc1 (stereo not drawn),7.994
21,CCSCCC(=O)Nc1ncn(Cc2cccnc2)n1,-3.764
22,CN(Cc1cccc(Cl)c1)C(=O)Cn1nc(-c2ccc(F)cc2)oc1=O,-8.099
23,O=C1COc2ccc(S(=O)(=O)NCc3ccccc3)c3c2N1CCC3,-7.83
24,Nc1nc2c(c(N3CCCC(CN4CCCC4=O)C3)n1)CCNCC2 (stereo not drawn),-1.007
25,COc1ccc(-c2cc(CNc3ncnc4c3CCNCC4)no2)cc1,113.1
26,O=C(c1cccnc1O)N1CCC(COc2ccccc2)CC1,-5.095

row,SMILES,Percent Effect [%]
1,CCn1ccc2ccnc(CC3CN(C(=O)Cn4ccnc4C)C3)c21.O=CO,124.4
2,CC(C)c1nc(CN2CCOC(Cn3cncn3)C2)cs1 (stereo not drawn),78.62
3,CCN(CCn1cccn1)C(=O)CN1C(=O)OC[C@@H]1c1ccccc1,-1.306
4,Cc1nnc(NC(=O)CN2CCc3nn(C(C)C)c(=O)cc3C2)s1,104
5,Cc1cc(NC(=O)NCCc2ccsc2)n(C)n1,2.6
6,COc1cc(N2C[C@@H]3COC[C@@H](Cc4nc(C)no4)[C@@H]3C2)ncn1,118.7
7,Cc1cc(C)n(CC2CCCN2CCCS(N)(=O)=O)n1 (stereo not drawn),-6.761
8,CCN1CCN(C(=O)C(C)SC)CC1 (stereo not drawn),-3.808
9,O=C(c1cnc(-c2cccs2)s1)N1CCCC(n2ccnc2)C1 (stereo not drawn),98.86
10,CC(C)COC(C)C(=O)N1CCCCC1 (stereo not drawn),22.01
11,Cn1c(C(=O)N2CCC(C(N)=O)C2)c(Cl)c2ccccc21 (stereo not drawn),50.27
12,CC(C(=O)N1CCc2sccc2C1)N1CCC(S(N)(=O)=O)CC1 (stereo not drawn),4.951
13,O=C(O)C(F)(F)F.O=C1CC(c2ccccc2)C2(CCN(Cc3nccs3)CC2)N1 (stereo not drawn),100.6
14,CC(NC(=O)CCCOc1ccccc1Cl)c1ccncc1 (stereo not drawn),-5.122
15,Cc1ccsc1C(=O)NC1CCS(=O)(=O)c2ccccc21 (stereo not drawn),9
16,O=C(O)c1ccccc1-n1cc(CN2CCOC(c3cc[nH]n3)C2)cn1 (stereo not drawn),92.78
17,Cc1ccc(C(=O)NCCCN(C(C)C)S(C)(=O)=O)c(=O)[nH]1,16.76
18,CN(Cc1cc2ccccc2o1)S(C)(=O)=O,-18.47
19,NC(=O)CN(C(=O)c1c[nH]c2ncccc12)C1CCCC1,-3.753
20,COc1ccnc(N2CCCN(Cc3ncc(C(C)C)o3)CC2)n1,-1.774
21,Fc1ccc(CN2CCCC2c2cncc(-n3ccnc3)n2)cc1 (stereo not drawn),-7.107
22,COc1ccc(-c2nnc(C(C)N3CCOCC3)o2)cc1 (stereo not drawn),0.5331
23,CC1CN(C(=O)CN(Cc2ccco2)C2CC2)CCO1 (stereo not drawn),-3.205
24,C[C@H]1CN(c2ccccn2)C[C@@]12CCN(Cc1cccnc1)C2=O.O=C(O)C(F)(F)F.O=C(O)C(F)(F)F,111.4
25,Cc1ccc(CN2CC[C@H](c3nnc(COc4ccc(F)cc4)o3)C2)o1,-1.742
26,Cc1cc(C(=O)NCCCn2nccc2C2CC2)c(=O)[nH]c1C,-16.3

row,SMILES,Percent Effect [%]
1,c1cnnc(N2CCCC(NCc3ccc(-n4cncn4)cc3)C2)c1 (stereo not drawn),-12.46
2,O=C1CC(c2ccccc2)c2cnn(C3CCCC3)c2N1 (stereo not drawn),5.906
3,COc1ccc(CN2CCOC[C@H]2c2nc(-c3ccncc3)c[nH]2)cc1,-8.206
4,COc1ncnc(N)c1CNCc1ccccc1-n1cccn1,108.1
5,Cc1nc(N2CCOc3ccc(CO)cc3C2)c2nc(C)oc2n1,-3.074
6,COCCNS(=O)(=O)c1cccc2c1CN(C(=O)c1cc(C)on1)CC2,-0.4963
7,Cn1ccc(CN2CCC(NC(=O)Cc3ccccc3)CC2)cc1=O,-4.576
8,CC(Cc1ccsc1)NC(=O)c1cc(N2CCNC2=O)ccc1F (stereo not drawn),-0.338
9,Cc1ccc(S(=O)(=O)NCCNC(=O)c2ccoc2)cc1F,-0.905
10,N#CC(NC(=O)CCCOc1cccnc1)c1ccccc1Cl (stereo not drawn),111.5
11,COCC(=O)N1CCN(C(=O)CCc2ccsc2)CC1,-13.91
12,CN1CCC2(Cc3ccccc3CN(C(=O)Cc3cccc(Cl)c3)C2)C1 (stereo not drawn),135.8
13,O=C(CCOc1cccc(F)c1)N1CCCC1Cn1cccn1 (stereo not drawn),124.8
14,CCn1c(C)nnc1SCCNC(=O)c1cnc(C(C)(C)C)nc1O,-1.576
15,CC(NS(=O)(=O)CC1(C#N)CCCC1)c1cccc(-n2cccn2)c1 (stereo not drawn),-9.973
16,O=C(O)C(F)(F)F.c1coc(CN2CCO[C@H]3[C@@H](OCC4CC4)CC[C@@H]32)c1,73.75
17,COc1ccnc(N(C)Cc2ccco2)n1,6.13
18,OC1(CN2CCCCC2)CCN(c2cc(C(F)(F)F)ccn2)C1 (stereo not drawn),106.3
19,CCn1cncc1CNc1ccc(-c2nc(CC(C)C)no2)cn1,7.108
20,O=S(=O)(CCCS(=O)(=O)c1ccc2c(c1)OCCCO2)c1ccccc1,-9.516
21,Cc1cccc(CN2C[C@@H]3CN(C(=O)NC(C)C)C[C@@H]3C2=O)c1,0.03785
22,COC(=O)N1CCC(NC(=O)Cn2cc(C)c3ccccc32)CC1,-17.34
23,CC(=O)NCCC(=O)Nc1sccc1C(=O)C(C)(C)C,21.69
24,CNC(=O)CS(=O)(=O)Cc1coc(-c2ccc(F)cc2)n1,-9.885
25,CC(C)CN1C[C@@H]2CN(S(=O)(=O)c3cccs3)C[C@@H]2C1=O,-12.36

# Reference: ChEMBL document CHEMBL3988442, “University of Dundee, Small-Polar-MMV Screening Library” (2021)
